Screens from PubChem.
In the library only some 10% were active in any assay of this set; here they are far more common.
GPT2 inh: GPT2 alanine aminotransferase inhibition. Potency, µM (top dose mostly 57.7 µM), for inactives: at the highest dose activity change, negative = inhibition, usual class: inhibitors. Q8TD30. actives 0.25% (n = 100,000). Recombinant GPT2, coupled pyruvate oxidase/HRP Amplex Red fluorescence; also: nearly all actives have a fitted effect of over 60% in size
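Recombinant GPT2 (10ng/uL) with 250uM a-KG and 2mM L-alanine, 30 min at room temperature, in HEPES pH 7.5 buffer. Pyruvate detected by pyruvate oxidase/HRP/Amplex Red fluorescence after 30 min in the dark; AOA (50uM) as positive control.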
FLuc inh: Photinus pyralis luciferase inhibition | AID 1347043 | actives 2.5% (n = 76,000) | purified P. pyralis luciferase, luminescence, biochemical | Potency, µM (titrated, usually from 115 µM), usual class: inhibitors; also: nearly all actives have a fitted effect of over 65% in size
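Luminescence read by CCD imaging after purified firefly luciferase (10nM final) was added to substrate buffer holding 10uM D-luciferin and 10uM ATP, pH 7.5, pre-dosed with compound.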
NPR1 antag: human Npr1 receptor antagonism. P16066. HEK293 hNpr1 GloSensor cGMP, ANP-stimulated luminescence. Potency, µM (highest dose often 46.3 µM), for the others: at the top dose activity change, negative = inhibition, most hits filed as inhibitors. actives 1.6% (n = 76,000); calls by dose curve; also: nearly all actives have a fitted effect of over 60% in size
Target sequence (P16066 whole entry, looked up): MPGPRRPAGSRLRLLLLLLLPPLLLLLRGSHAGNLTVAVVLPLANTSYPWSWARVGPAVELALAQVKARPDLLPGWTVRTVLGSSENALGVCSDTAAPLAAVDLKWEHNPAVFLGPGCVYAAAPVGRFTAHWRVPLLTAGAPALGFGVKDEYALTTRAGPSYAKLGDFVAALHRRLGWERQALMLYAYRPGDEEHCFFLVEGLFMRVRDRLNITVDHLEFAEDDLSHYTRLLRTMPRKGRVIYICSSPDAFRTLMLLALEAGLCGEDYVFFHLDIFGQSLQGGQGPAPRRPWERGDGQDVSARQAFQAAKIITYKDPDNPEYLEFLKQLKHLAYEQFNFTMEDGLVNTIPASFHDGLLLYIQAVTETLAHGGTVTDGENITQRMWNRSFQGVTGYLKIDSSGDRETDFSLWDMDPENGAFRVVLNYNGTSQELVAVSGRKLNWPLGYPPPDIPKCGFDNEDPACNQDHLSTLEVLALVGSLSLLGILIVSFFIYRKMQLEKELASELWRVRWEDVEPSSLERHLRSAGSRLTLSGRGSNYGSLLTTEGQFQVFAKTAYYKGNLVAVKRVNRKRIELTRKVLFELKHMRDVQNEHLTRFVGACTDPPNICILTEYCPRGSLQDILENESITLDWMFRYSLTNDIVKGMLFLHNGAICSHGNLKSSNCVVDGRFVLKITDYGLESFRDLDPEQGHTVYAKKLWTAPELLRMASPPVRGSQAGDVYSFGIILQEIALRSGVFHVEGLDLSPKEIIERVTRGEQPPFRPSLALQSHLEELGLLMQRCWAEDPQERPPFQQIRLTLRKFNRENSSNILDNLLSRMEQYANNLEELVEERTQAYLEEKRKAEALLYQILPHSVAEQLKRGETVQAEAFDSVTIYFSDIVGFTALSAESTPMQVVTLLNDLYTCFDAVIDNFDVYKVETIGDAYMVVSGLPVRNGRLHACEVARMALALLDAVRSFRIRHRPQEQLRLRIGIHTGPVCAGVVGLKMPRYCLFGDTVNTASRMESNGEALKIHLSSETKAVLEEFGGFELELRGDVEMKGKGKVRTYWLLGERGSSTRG
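HEK293 cells stably expressing human Npr1 and cGMP GloSensor pGS-40F, loaded 2 h with 2% GloSensor reagent, given compound 30 min at room temperature. Luminescence read before and 20 min after 0.1 nM hNppA.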
3T3 cytotox: cytotoxic compounds in NIH 3T3 cells; AID 1345082; Potency, µM (highest dose often 96.7 µM), for inactives: at the highest dose activity change, negative = cytotoxicity, actives largely listed as inhibitors; NIH 3T3 viability, CellTiter-Glo ATP luminescence, 48-72 h; actives 4.3% (n = 94,000); also: nearly all actives have a fitted effect of over 55% in size
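Viability of NIH 3T3 cells after 48 or 72 hr compound treatment at 37 °C was assessed by CellTiter-Glo, with luminescence imaged following a 10 min room-temperature step.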
HEK293 tox: kills HEK 293 cells; HEK 293 viability, ATP luminescence (CellTiter-Glo), 48-72 h; Potency, µM (highest dose often 115 µM), without a hit: top-dose activity change, negative = cytotoxicity, hits mostly inhibitors; actives 6.6% (n = 94,000); also: nearly all actives have a fitted effect of over 60% in size
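HEK 293 cells seeded at 250 cells/well were exposed to compound for 48 or 72 hr at 37 degree Celsius. Viability taken as ATP content by CellTiter-Glo luminescence.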
The depositor's hits bear a star; i = inactive; ? = inconclusive; . = not tested or not shown; ! = not confirmed by another sample; [ ] = another dose, or the depositor's remark. Unless noted, calls follow the shape of the dose curve; as a rule, active = well fitted curve in the direction sought with a large enough effect; inconclusive = small, poorly fitted or top-dose-only effect, or another doubt; inactive = no such curve, though single readings can be large; an effect the other way counts as inactive or inconclusive. % is scaled to controls: 0 for no effect and ±100 for the full control effect; potency is read from the fitted curve at half-maximal effect.

SMILES	GPT2 inh	FLuc inh	NPR1 antag	3T3 cytotox	HEK293 tox
CN1CCC2(C1)CN(CC1CC1)c1ccc(C(=O)NC3CCCCC3)cc12 (centres undefined)	1%[88.5 µM]	i	0%[70.6 µM]	79µM*	89µM*
Cc1ccc2c(C)c(C(=O)N(C)Cc3noc4c3CCCC4)oc2c1	-30%	i	-13%	?	45µM*
Nc1ncnc2c1ncn2[C@@H]1O[C@H](CO)[C@@H](O)[C@H]1O	-2%	.	.	.	.
N#Cc1ccc(CN2C[C@@H](COCC(N)=O)[C@H](c3ccncc3)C2)cc1	-5%	i	-11%	-15%	89µM*
Cc1ncc(CN2CCCC2C(=O)Nc2ccc(-c3cccc(F)c3)cc2)[nH]1 (centres undefined)	-3%	i	-2%	?	?
COc1ccc(N2Cc3c(NCC4CCCCCC4)ncnc3N(C)CC2=O)cc1	i	i	-2%	?	79µM*
Cn1cc(C#N)cc1C(=O)N1CCCC(C)(Cc2ccc3c(c2)OCO3)C1 (centres undefined)	i	i	-1%	?	?
CCCc1noc(-c2nc(-c3ccc4c(c3)OCO4)no2)n1	i	13µM*	-16%	-6%	-21%
COC(=O)C1C(O)CCC2CN3CCc4c([nH]c5ccccc45)C3CC21 (centres undefined)	1%[27.3 µM]	.	.	.	.
Cc1cc(C)c(CN2CCC(n3cc(C(C)(C)N)nn3)CC2)c(C)c1	i	i	7%	79µM*	?
Cc1noc2c(NC(C)C)cc(-c3cccnc3)nc12	?	i	-2%[70.6 µM]	40µM*	-26%[230 µM]
CN1CC(=O)N(C2CCCNCC2)Cc2c1ncnc2N1CCCC(CO)C1 (centres undefined)	-21%	.	.	-13%	-6%
CN(C)c1cccc(-c2c3c(=O)n(-c4ccccc4Cl)[nH]c3cc(=O)n2C)c1	15µM*!	.	.	.	.
Cc1cccc(CN2CCC3(CC2)COCCN3C(=O)OCc2ccccc2)c1	-15%[88.5 µM]	i	-8%[70.6 µM]	40µM*	40µM*
COCCNC(=O)c1ccc(OC2CCN(Cc3ccc(OC)cc3F)CC2)c(Cl)c1	-2%	i	-13%	?	?
COCCn1c(=O)c(C(=O)N2CCN(C(=O)c3ccc(C)cc3)CC2)nc2cccnc21	1%	.	.	-19%	3%
CCc1nc(NCc2cn[nH]c2-c2ccc(Cl)cc2)c2cnn(C)c2n1	-3%	i	-1%	45µM*	?
CCCNC(=O)N1CCN2C(=O)c3cc(-c4ccccc4F)ccc3NC(=O)[C@@H]2C1	i	i	-2%[70.6 µM]	?	100µM*
COc1ccccc1C(=O)NC[C@@H]1C=C(C)[C@H](Cc2nc3ccncc3[nH]2)C[C@H]1C(C)C	-13%[88.5 µM]	i	-19%[70.6 µM]	?	35µM*
O=C(CNC(=O)c1ccc(-c2cnc3ccccc3c2)cc1)NCc1ccc(C(F)(F)F)cc1	i	.	.	-20%	-12%
CC(C)c1ccccc1Cc1cc(C(=O)Nc2ccc(S(=O)(=O)c3ccccc3C(C)(C)C)cc2)c(O)c(O)c1O	27µM*	.	.	.	.
COc1cc(NC(=O)c2cc3c(N4CCCC4)nc(C)cn3n2)cc(OC)c1OC	i	i	0%	?	45µM*
CC(=O)N1CCC(c2nnc3n2C(C(=O)NC2CCCCCC2)CC3)CC1 (centres undefined)	i	.	.	-9%	-3%
CN(C)c1cccc(NC(=O)c2ccnc(-c3nnc4ccc(N5CCOCC5)nn34)c2)c1	i	i	5%	?	-28%
COc1ccnc(N2CCC(CO)(Cc3ccccc3C(F)(F)F)CC2)n1	?	i	-7%	?	?
SMILES	GPT2 inh	FLuc inh	NPR1 antag	3T3 cytotox	HEK293 tox
Cc1ncc(CN2CCCC2C(=O)Nc2ccc(-c3cccc(F)c3)cc2)n1C (centres undefined)	i	i	16%	?	20µM*
COc1ccc(-n2cc(-c3ccnc(N(C)Cc4cnccn4)n3)cn2)cc1	1%	?	1%	?	?
O=C(Nc1ncc(-c2cccc(F)c2)c2c1OCC2)c1ccc(F)c(Cl)c1	i	i	-13%[70.6 µM]	?	35µM*
CO[C@H]1C(=O)N(C2CCN(C(=O)Nc3ccc4c(c3)OCCO4)CC2)[C@H]1c1ccncc1	i	.	.	-12%	-1%
CC(C)(C)c1nc(C(=O)NCCc2ccc(Cl)cc2)n2ccncc12	-23%	.	.	?	35µM*
O=C(NC1CCCCCCC1)C1CCN(C(=O)c2ncn3c2COC(c2ccccc2)C3)CC1 (centres undefined)	3%	18µM*	-22%	1%	6%
O=C(Cc1ccc(F)cc1)N1CCCC(C(=O)N2CCC(c3nc4ncccc4[nH]3)CC2)C1 (centres undefined)	-7%	.	.	-24%	-26%
CCc1nc(-c2c3n(c(=O)n(Cc4ccccc4C)c2=O)CCCC3)no1	-30%	i	-9%	?	-4%
CS(=O)(=O)N1CCC2(CC1)CN(c1cccc(F)c1)C2c1ccccc1 (centres undefined)	-26%	.	.	?	13µM*
CCn1cc(-c2ccc(Cl)cc2)cc1C(=O)N1CCCN(C)CC1	i	i	-9%	18µM*	25µM*
Cc1nn2c(c1-c1ccnn1C(C)C)N(C(=O)COc1ccccc1C(N)=O)CCC2	-8%[88.5 µM]	i	14%[70.6 µM]	28µM*	0%[172 µM]
COc1ccccc1-c1ccc(C(=O)N2CCC(NC(=O)c3ccccc3Cl)CC2)cc1	-6%	.	.	?	?
O=C(c1ccoc1)N1CCCN(c2cc(-c3ccc(Cl)cc3)[nH]n2)CC1	-1%	i	-11%	?	?
CCOC(=O)[C@@H]1[C@@H](OC)C(=O)N(C)C12CCN(C(=O)OCc1ccccc1)CC2	.	.	.	?	-22%
COc1ccc(-c2cccc(C(=O)N3CCC(NC(=O)Nc4ccc(Cl)cc4)CC3)c2)nn1	.	.	.	25µM*	45µM*
Cc1cc(F)ccc1-c1cccc(COc2cnc3c(ccn3CC(=O)O)c2)c1	0%[88.5 µM]	i	-1%[70.6 µM]	-10%[138 µM]	?
O=C(NCc1ccc(F)cc1)C1CCN(c2cc(C(F)(F)F)ncn2)CC1	i	i	?	?	?
O=C(Nc1ccc([C@H]2OCC(=O)N(Cc3ccc(F)cc3)[C@@H]2CO)cc1)c1ccccc1	-4%[88.5 µM]	i	-15%[70.6 µM]	?	?
CNC(=O)c1cc(-c2ccc(C)cc2)cc2c1OCCN2Cc1cccnc1	-1%[88.5 µM]	i	6%[70.6 µM]	?	?
COc1cccc(NC(=O)c2cc(-c3ccc(C(F)(F)F)cc3)nc3c2cnn3C)c1	.	.	.	?	40µM*
Cc1cn2nc(C(=O)N3CCC(NC(=O)c4cc(Cl)ccc4F)CC3)cc2c(=O)[nH]1	i	i	0%	2%	5%
C[S+](=O)([O-])N1Cc2ccccc2CC2(CCCCN2CC2CCOCC2)C1 (centres undefined)	-1%	.	.	-7%	-7%
COc1ccccc1Cn1c(=O)c(C(=O)NCc2ccccc2)nc2cccnc21	i	.	.	?	?
